# Measurements as given in PubChem BioAssay AID1159580 (chemical genetic matrix, 2015).
# Screen size: about 5,500 compounds; about 2,000 (36%) were called active. Inconclusive results (about 18%) are left out. Some of the results follow. A number with no mark means an inactive call. Cut-off read from the data, not from the text of the source: active = normalized growth mostly below about 0.91 (no sharp cut-off); inconclusive = no clear call, values can overlap the other calls; inactive = mostly above about 0.92.
# Assay: chemical genetic growth profiling, strain panel (AID 1159580);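 note: tested at 20 µM; growth read once vehicle control cultures reached saturation at 30 °C; 1 = growth at the plate median or of vehicle wells; lower values mean less growth of the strain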
# Conditions: S. cerevisiae deletion strains, growth OD
# [1] = locus YAL013W, strain DEP1, hits give low values
# [2] = locus YBR229C, strain ROT2, hits give low values
# [3] = locus YDL101C, strain DUN1, hits give low values
# [4] = locus YDL134C, strain PPH21, hits give low values
# [5] = locus YDR150W, strain NUM1, hits give low values
# [6] = locus YEL061C, strain CIN8, hits give low values
# [7] = locus YGR078C, strain PAC10, hits give low values
# [8] = locus YHR030C, strain SLT2, hits give low values
# [9] = locus YHR087W, strain rtc3, hits give low values
# [10] = locus YJR043C, strain POL32, hits give low values
# [11] = locus YJR075W, strain HOC1, hits give low values
# [12] = locus YLR039C, strain RIC1, hits give low values
# [13] = locus YLR058C, strain SHM2 (second series), hits give low values
# [14] = locus YLR085C, strain ARP6, hits give low values
# [15] = locus YLR262C, strain YPT6, hits give low values
# [16] = locus YML094W, strain GIM5, hits give low values
# [17] = locus YMR219W, strain ESC1, hits give low values
# [18] = locus YMR263W, strain SAP30, hits give low values
# [19] = locus YNL153C, strain GIM3, hits give low values
# [20] = locus YNL298W, strain CLA4 (second series), hits give low values
# [21] = locus YNL322C, strain KRE1, hits give low values
# [22] = locus YNR030W, strain Alg12, hits give low values
# [23] = locus YPL055C, strain LGE1, hits give low values
# [24] = locus YPL241C, strain CIN2, hits give low values
# [25] = locus YPR135W, strain CTF4, hits give low values
smiles,measurement,setting,value
CC1C(c2ccccc2)OCCN1CN1C(=O)c2ccccc2C1=O (stereo not given),normalized growth,[1],1.02
same,normalized growth,[2],0.985
same,normalized growth,[3],1.01
same,normalized growth,[4],1.01
same,normalized growth,[5],0.99
same,normalized growth,[6],0.98
same,normalized growth,[7],1.01
same,normalized growth,[8],1.02
same,normalized growth,[9],0.993
same,normalized growth,[10],1.01
same,normalized growth,[11],0.98
same,normalized growth,"locus YKL190W, strain CNB1, hits give low values",0.987
same,normalized growth,[12],1.05
same,normalized growth,[13],1
same,normalized growth,[14],0.969
same,normalized growth,[15],1.07
same,normalized growth,[16],0.975
same,normalized growth,[17],0.996
same,normalized growth,[18],0.991
same,normalized growth,[19],0.992
same,normalized growth,[20],1
same,normalized growth,[21],0.993
same,normalized growth,[22],1.01
same,normalized growth,[23],0.991
same,normalized growth,[24],0.98
same,normalized growth,[25],1.06
CCCCCCNC(=O)NCCCCCC,normalized growth,[1],0.958
same,normalized growth,[2],0.931
same,normalized growth,[3],0.983
same,normalized growth,[4],0.925
same,normalized growth,[5],0.931
same,normalized growth,[6],0.939
same,normalized growth,[7],0.933
same,normalized growth,[8],0.858
same,normalized growth,[9],0.955
same,normalized growth,[10],0.942
same,normalized growth,[11],0.894
same,normalized growth,[12],0.76 (active)
same,normalized growth,[13],0.933 (active)
same,normalized growth,[14],0.881
same,normalized growth,[15],0.723 (active)
same,normalized growth,[16],0.991
same,normalized growth,[17],0.924 (active)
same,normalized growth,[18],0.98
same,normalized growth,[19],0.986
same,normalized growth,[20],0.991
same,normalized growth,[21],0.914 (active)
same,normalized growth,[22],0.918
same,normalized growth,"locus YOL006C, strain TOP1, hits give low values",0.858
same,normalized growth,[23],0.959
same,normalized growth,[24],0.982
same,normalized growth,[25],0.824
CC(C)(CO)C(O)C(=O)NCCC(=O)NCCSSCCNC(=O)CCNC(=O)C(O)C(C)(C)CO (stereo not given),normalized growth,[8],0.954
same,normalized growth,"locus YHR079C, strain IRE1, hits give low values",0.973
same,normalized growth,"locus YJL095W, strain BCK1, hits give low values",0.968
same,normalized growth,"locus YJR066W, strain TOR1, hits give low values",0.897
same,normalized growth,"locus YLR113W, strain HOG1, hits give low values",0.951
same,normalized growth,"locus YNL183C, strain NPR1, hits give low values",0.89
same,normalized growth,"locus YOR231W, strain MKK1, hits give low values",0.955
same,normalized growth,"locus YPL256C, strain CLN2, hits give low values",0.951
